# Experimental data reported in PMC7862700, “An all-to-all approach to the identification of sequence-specific readers for epigenetic DNA modifications on cytosine”.
# Columns and labels:
# Test in all cases: DAPPL (digital affinity profiling via proximity ligation, sequencing); 10 mM Tris-HCl pH 7.5, 50 mM NaCl, 1 mM DTT, 4% glycerol, room temperature, 30 min; GST-TFs on glutathione beads, 16-mer random dsDNA library, 0.1% formaldehyde crosslink after washing; high values mean tight binding
# [1] = biological target: T1, FLI1 (Homo sapiens, UniProt Q01543 1-452); conditions: protein: recombinant; tags: N-terminal GST; dsDNA, one strand shown
# T1 sequence: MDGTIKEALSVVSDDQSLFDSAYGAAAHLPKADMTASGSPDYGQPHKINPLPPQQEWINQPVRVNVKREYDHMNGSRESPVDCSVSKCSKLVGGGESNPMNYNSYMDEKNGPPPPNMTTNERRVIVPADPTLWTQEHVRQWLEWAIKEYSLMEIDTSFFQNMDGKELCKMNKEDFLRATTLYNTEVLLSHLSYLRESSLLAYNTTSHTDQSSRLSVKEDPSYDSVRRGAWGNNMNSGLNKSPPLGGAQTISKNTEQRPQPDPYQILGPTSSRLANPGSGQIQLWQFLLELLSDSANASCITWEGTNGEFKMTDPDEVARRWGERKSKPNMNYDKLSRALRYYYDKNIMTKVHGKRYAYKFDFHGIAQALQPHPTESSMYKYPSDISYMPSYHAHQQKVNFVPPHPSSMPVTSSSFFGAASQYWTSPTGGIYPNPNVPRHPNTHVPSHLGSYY
# Outline: (§1)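 Human transcription factors fused to GST were expressed in yeast, captured on glutathione beads, given DNA barcodes and pooled with a GST-only negative control. Pools were incubated with 200 nmole of a 16-mer random double-stranded DNA library in Tris/NaCl/DTT/glycerol buffer at room temperature for 30 min. They were then washed, crosslinked with 0.1% formaldehyde, proximity-ligated (BsaI/T4 ligase, 1 h, 37 °C), PCR-amplified and sequenced on an Illumina NextSeq500. Binding signal is each 6-mer's read frequency for a factor divided by its frequency for the GST control.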
# [2] = biological target: T2, ELK1 (Homo sapiens, UniProt P19419 1-428); conditions: protein: recombinant; tags: N-terminal GST; dsDNA, one strand shown
# T2 sequence: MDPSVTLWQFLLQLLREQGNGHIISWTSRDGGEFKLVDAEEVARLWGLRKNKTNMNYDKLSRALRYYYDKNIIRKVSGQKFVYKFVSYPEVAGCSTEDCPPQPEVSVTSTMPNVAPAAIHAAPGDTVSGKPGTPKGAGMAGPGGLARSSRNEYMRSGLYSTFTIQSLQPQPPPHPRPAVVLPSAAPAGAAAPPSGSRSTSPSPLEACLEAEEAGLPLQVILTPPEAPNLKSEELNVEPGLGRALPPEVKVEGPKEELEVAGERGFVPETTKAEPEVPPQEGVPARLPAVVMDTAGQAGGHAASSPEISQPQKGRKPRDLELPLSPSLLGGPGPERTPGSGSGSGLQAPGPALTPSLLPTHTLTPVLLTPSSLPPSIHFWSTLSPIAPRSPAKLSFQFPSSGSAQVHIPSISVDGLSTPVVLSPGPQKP
# Outline: as §1
# [3] = biological target: T3, GABPA (Homo sapiens, UniProt Q06546 1-454); conditions: protein: recombinant; tags: N-terminal GST; dsDNA, one strand shown
# T3 sequence: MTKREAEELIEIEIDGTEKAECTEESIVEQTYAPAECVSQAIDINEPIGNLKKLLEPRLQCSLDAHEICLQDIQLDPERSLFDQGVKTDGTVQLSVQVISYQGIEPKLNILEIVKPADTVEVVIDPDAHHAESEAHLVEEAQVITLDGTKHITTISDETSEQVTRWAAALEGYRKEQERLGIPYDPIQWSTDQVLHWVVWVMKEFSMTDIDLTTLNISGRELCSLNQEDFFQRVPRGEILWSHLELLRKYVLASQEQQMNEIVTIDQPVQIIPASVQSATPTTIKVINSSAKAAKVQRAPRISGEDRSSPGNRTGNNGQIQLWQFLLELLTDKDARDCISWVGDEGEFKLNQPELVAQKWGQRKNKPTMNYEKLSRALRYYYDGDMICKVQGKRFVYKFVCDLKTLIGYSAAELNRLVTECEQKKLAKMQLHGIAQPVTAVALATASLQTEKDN
# Outline: as §1
# [4] = biological target: T4, ERG (Homo sapiens, UniProt P11308 1-479); conditions: protein: recombinant; tags: N-terminal GST; dsDNA, one strand shown
# T4 sequence: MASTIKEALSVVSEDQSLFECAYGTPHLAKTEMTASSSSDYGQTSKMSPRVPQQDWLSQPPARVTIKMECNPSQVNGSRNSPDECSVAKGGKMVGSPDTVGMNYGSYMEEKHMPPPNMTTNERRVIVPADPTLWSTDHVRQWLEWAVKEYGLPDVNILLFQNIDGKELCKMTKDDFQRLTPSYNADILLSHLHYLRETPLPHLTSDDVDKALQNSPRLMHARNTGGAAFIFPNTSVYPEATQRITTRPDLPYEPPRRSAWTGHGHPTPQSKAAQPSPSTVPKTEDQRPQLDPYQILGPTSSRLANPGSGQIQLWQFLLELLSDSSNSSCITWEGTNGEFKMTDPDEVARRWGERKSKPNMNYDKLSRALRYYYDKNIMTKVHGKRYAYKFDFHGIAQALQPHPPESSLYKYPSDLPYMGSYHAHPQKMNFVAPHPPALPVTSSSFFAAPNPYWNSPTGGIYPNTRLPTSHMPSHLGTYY
# Outline: as §1
# [5] = biological target: ELF1 (Homo sapiens, UniProt P32519 1-619); conditions: protein: recombinant; tags: N-terminal GST; dsDNA, one strand shown
# Sequence of ELF1 (P32519 whole entry): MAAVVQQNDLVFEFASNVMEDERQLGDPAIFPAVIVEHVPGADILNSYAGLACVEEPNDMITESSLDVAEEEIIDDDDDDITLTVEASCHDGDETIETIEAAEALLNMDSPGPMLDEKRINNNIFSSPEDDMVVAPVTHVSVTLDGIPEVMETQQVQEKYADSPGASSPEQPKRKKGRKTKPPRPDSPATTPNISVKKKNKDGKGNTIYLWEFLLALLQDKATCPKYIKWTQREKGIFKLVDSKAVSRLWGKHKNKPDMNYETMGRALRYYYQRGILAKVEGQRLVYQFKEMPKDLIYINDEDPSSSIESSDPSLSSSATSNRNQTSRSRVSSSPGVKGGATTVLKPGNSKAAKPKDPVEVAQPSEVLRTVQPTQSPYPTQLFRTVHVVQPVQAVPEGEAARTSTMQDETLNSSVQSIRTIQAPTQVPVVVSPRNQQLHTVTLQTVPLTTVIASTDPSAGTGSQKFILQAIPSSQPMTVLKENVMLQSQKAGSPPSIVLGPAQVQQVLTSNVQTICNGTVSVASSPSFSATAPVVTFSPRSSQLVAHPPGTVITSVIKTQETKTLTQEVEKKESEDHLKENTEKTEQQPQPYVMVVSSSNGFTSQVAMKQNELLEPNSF
# Outline: as §1
# [6] = biological target: T5, EHF (Homo sapiens, UniProt Q9NZC4 1-300); conditions: protein: recombinant; tags: N-terminal GST; dsDNA, one strand shown
# T5 sequence: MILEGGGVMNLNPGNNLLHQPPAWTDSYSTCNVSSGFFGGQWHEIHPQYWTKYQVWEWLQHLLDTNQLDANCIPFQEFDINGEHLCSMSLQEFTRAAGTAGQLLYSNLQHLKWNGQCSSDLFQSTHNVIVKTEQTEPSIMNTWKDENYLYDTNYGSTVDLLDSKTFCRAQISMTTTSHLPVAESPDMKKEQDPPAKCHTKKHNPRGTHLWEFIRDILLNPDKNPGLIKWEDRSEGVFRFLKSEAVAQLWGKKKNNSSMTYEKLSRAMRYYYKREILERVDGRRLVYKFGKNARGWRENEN
# Outline: as §1
# [7] = biological target: SPI1 (Homo sapiens, UniProt P17947 1-270); conditions: protein: recombinant; tags: N-terminal GST; dsDNA, one strand shown
# Outline: as §1
# [8] = biological target: SPIB (Homo sapiens, UniProt Q01892 1-262); conditions: protein: recombinant; tags: N-terminal GST; dsDNA, one strand shown
# Sequence of SPIB (Q01892 whole entry): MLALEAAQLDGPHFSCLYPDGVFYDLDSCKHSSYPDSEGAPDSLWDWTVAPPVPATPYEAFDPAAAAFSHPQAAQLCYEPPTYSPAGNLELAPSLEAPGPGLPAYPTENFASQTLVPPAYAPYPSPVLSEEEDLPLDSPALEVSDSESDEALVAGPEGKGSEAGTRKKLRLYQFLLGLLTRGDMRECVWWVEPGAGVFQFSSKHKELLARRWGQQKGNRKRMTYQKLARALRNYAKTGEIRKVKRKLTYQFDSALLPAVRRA
# Outline: as §1
# [9] = biological target: T6, ELK3 (Homo sapiens, UniProt P41970 1-407); conditions: protein: recombinant; tags: N-terminal GST; dsDNA, one strand shown
# T6 sequence: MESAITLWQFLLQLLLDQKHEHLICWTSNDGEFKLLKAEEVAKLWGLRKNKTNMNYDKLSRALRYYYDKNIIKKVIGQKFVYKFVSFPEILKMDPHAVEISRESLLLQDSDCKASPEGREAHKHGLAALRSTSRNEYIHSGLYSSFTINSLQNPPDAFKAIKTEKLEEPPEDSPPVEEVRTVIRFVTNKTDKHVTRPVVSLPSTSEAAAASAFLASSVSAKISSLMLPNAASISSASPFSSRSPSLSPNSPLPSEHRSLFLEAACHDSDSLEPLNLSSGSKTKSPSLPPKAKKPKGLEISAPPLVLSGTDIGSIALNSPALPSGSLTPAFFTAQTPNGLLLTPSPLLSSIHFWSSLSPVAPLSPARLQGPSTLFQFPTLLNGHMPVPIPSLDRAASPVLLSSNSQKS
# Outline: as §1
# [10] = biological target: T7, FEV (Homo sapiens, UniProt Q99581 1-238); conditions: protein: recombinant; tags: N-terminal GST; dsDNA, one strand shown
# T7 sequence: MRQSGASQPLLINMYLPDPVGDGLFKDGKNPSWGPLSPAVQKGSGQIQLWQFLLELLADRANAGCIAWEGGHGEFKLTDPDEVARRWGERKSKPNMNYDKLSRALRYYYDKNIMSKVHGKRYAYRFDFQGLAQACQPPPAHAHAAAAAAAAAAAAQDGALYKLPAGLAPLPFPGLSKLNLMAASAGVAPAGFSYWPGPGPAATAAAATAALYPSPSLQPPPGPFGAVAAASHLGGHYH
# Outline: as §1
# [11] = biological target: ETV5 (Homo sapiens, UniProt P41161 1-510); conditions: protein: recombinant; tags: N-terminal GST; dsDNA, one strand shown
# Sequence of ETV5 (P41161 whole entry): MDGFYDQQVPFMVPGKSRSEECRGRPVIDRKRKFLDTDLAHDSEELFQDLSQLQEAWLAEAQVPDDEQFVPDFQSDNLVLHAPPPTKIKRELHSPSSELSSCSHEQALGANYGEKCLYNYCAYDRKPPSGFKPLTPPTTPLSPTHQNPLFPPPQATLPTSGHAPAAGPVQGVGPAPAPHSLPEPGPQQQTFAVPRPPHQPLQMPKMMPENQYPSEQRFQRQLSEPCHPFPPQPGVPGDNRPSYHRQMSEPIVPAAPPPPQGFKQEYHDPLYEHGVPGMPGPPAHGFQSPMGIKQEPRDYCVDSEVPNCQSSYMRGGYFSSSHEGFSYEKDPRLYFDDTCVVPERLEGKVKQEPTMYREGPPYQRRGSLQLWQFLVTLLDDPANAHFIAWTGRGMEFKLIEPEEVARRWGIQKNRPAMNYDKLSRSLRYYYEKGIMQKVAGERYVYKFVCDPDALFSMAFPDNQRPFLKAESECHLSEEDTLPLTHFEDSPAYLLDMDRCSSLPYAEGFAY
# Outline: as §1
# [12] = biological target: HSF1 (Homo sapiens, UniProt Q00613 1-529); conditions: protein: recombinant; tags: N-terminal GST; chain copies: 3; dsDNA, one strand shown
# Sequence of HSF1 (Q00613 whole entry): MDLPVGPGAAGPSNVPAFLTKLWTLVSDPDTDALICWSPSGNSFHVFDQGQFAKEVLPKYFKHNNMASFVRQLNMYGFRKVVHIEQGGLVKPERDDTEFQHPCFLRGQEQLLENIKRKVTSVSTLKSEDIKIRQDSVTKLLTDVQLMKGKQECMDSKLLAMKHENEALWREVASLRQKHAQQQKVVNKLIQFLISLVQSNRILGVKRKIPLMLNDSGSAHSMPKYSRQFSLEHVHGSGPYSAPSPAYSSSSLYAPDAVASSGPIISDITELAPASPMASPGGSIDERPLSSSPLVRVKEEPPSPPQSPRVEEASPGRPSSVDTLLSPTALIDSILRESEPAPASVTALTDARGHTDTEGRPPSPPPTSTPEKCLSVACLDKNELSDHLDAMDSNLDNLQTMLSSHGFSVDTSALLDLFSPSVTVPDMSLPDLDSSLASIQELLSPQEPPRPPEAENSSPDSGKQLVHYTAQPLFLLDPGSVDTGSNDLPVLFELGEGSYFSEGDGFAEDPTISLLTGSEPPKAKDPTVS
# Outline: as §1
# [13] = biological target: T8, SPIC (Homo sapiens, UniProt Q8N5J4 1-248); conditions: protein: recombinant; tags: N-terminal GST; dsDNA, one strand shown
# T8 sequence: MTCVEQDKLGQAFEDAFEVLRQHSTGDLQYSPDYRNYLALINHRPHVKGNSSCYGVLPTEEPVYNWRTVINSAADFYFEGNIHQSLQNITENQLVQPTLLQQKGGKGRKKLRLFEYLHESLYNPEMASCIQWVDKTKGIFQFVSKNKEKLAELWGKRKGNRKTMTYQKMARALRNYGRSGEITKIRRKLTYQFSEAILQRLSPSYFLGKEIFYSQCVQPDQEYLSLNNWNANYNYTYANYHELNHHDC
# Outline: as §1
# [14] = biological target: ELF4 (Homo sapiens, UniProt Q99607 1-663); conditions: protein: recombinant; tags: N-terminal GST; dsDNA, one strand shown
# Sequence of ELF4 (Q99607 whole entry): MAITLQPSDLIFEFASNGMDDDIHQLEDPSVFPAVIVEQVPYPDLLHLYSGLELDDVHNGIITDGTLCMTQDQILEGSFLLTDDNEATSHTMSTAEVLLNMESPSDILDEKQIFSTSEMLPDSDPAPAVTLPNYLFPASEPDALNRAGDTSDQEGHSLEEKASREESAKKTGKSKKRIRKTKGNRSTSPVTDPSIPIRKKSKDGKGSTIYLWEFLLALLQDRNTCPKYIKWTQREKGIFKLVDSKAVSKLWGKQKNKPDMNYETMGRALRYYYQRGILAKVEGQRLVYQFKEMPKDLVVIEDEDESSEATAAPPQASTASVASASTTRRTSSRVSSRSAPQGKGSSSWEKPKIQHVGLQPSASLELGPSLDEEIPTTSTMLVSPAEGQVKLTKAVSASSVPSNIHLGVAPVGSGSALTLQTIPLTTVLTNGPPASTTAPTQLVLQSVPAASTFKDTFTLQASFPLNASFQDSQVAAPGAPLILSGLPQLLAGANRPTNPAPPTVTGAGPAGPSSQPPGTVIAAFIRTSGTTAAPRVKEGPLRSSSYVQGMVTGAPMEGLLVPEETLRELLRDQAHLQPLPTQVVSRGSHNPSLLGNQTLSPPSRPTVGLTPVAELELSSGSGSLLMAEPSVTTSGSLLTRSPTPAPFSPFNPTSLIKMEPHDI
# Outline: as §1
# [15] = biological target: T9, ELK4 (Homo sapiens, UniProt P28324-2 1-405); conditions: protein: recombinant; tags: N-terminal GST; dsDNA, one strand shown
# T9 sequence: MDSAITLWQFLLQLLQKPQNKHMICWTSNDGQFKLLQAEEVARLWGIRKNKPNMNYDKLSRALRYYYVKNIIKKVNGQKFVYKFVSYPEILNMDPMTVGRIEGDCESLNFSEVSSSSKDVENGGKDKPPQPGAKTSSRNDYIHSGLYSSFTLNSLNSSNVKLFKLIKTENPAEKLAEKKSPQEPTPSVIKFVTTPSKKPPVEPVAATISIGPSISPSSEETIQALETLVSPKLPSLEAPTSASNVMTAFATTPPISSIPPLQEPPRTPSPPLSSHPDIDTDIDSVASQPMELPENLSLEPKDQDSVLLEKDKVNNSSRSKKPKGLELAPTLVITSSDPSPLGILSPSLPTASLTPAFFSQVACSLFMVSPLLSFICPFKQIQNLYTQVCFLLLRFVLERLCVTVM
# Outline: as §1
# [16] = biological target: T10, ETV2 (Homo sapiens, UniProt O00321 1-342); conditions: protein: recombinant; tags: N-terminal GST; dsDNA, one strand shown
# T10 sequence: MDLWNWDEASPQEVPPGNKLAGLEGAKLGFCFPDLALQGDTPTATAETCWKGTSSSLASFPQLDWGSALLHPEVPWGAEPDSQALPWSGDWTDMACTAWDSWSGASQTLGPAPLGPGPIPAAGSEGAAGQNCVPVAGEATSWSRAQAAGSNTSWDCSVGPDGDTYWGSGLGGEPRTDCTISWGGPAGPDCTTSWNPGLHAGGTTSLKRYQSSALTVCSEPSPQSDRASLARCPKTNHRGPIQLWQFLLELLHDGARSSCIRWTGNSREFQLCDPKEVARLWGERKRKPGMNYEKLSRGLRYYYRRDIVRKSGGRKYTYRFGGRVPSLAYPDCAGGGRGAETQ
# Outline: as §1
# [17] = biological target: T11, ELF3 (Homo sapiens, UniProt P78545 1-371); conditions: protein: recombinant; tags: N-terminal GST; dsDNA, one strand shown
# T11 sequence: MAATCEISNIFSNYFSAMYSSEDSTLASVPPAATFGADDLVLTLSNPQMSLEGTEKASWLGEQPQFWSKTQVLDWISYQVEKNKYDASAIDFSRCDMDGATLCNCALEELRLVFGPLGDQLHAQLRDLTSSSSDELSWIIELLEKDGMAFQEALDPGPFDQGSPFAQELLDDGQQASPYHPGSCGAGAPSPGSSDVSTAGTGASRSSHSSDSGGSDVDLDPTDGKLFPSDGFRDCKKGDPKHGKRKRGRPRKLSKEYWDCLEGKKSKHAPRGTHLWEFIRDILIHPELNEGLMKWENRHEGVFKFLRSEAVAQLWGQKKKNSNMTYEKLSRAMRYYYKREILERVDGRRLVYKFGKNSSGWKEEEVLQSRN
# Outline: as §1
# [18] = biological target: CRX (Homo sapiens, UniProt O43186 1-299); conditions: protein: recombinant; tags: N-terminal GST; dsDNA, one strand shown
# Sequence of CRX (O43186 whole entry): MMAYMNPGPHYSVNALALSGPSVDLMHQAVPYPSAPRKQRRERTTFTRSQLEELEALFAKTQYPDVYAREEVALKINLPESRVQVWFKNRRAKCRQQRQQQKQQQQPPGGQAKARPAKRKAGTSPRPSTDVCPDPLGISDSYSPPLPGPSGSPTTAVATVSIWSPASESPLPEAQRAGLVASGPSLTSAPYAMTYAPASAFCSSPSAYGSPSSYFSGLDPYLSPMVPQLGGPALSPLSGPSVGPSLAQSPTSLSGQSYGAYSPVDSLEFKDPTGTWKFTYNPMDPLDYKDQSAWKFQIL
# Outline: as §1
# [19] = biological target: ETV1 (Homo sapiens, UniProt P50549 1-477); conditions: protein: recombinant; tags: N-terminal GST; dsDNA, one strand shown
# Sequence of ETV1 (P50549 whole entry): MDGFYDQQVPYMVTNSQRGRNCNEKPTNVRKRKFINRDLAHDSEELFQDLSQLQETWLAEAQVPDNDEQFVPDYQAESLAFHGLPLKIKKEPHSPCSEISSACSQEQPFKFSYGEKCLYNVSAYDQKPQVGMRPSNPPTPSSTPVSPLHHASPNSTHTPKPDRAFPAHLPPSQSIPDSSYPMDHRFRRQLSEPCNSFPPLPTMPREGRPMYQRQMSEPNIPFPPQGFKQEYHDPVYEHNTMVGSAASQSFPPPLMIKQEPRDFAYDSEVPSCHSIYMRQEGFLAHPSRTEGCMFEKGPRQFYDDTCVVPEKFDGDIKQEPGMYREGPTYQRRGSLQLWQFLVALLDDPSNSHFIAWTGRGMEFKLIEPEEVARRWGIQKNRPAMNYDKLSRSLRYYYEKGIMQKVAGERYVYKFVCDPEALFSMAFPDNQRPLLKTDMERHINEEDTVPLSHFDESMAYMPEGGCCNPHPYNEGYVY
# Outline: as §1
sequence,measurement,setting,value
ATCTCG,binding signal,[1],"1.41 fold enrichment (6-mer frequency, TF over GST control)"
same,binding signal,[2],"1.27 fold enrichment (6-mer frequency, TF over GST control)"
same,binding signal,[3],"1.42 fold enrichment (6-mer frequency, TF over GST control)"
same,binding signal,[4],"1.23 fold enrichment (6-mer frequency, TF over GST control)"
same,binding signal,[5],"1.39 fold enrichment (6-mer frequency, TF over GST control)"
same,binding signal,[6],"1.34 fold enrichment (6-mer frequency, TF over GST control)"
same,binding signal,[7],"1.37 fold enrichment (6-mer frequency, TF over GST control)"
same,binding signal,[8],"1.26 fold enrichment (6-mer frequency, TF over GST control)"
same,binding signal,[9],"1.26 fold enrichment (6-mer frequency, TF over GST control)"
same,binding signal,[10],"1.19 fold enrichment (6-mer frequency, TF over GST control)"
same,binding signal,[11],"1.35 fold enrichment (6-mer frequency, TF over GST control)"
same,binding signal,[12],"2.44 fold enrichment (6-mer frequency, TF over GST control)"
same,binding signal,[13],"1.19 fold enrichment (6-mer frequency, TF over GST control)"
same,binding signal,[14],"1.32 fold enrichment (6-mer frequency, TF over GST control)"
same,binding signal,[15],"1.42 fold enrichment (6-mer frequency, TF over GST control)"
same,binding signal,[16],"1.51 fold enrichment (6-mer frequency, TF over GST control)"
same,binding signal,[17],"1.55 fold enrichment (6-mer frequency, TF over GST control)"
same,binding signal,[18],"1.92 fold enrichment (6-mer frequency, TF over GST control)"
same,binding signal,[19],"1.46 fold enrichment (6-mer frequency, TF over GST control)"
